# Assay results taken from PubChem BioAssay (NCATS).
# “And” between values parts separate entries of the source, which are not always exact repeats. Equal values may be shown once. Records with an inconclusive call do not appear. More than one record can exist for a structure, and the calls need not agree. The source made the active and inactive calls. Unless noted, calls come from the whole dose curve; as a rule, active = well fitted curve in the direction sought with a large enough effect; inconclusive = small, poorly fitted or top-dose-only effect, or another doubt; inactive = no such curve, though single readings can be large; an effect the other way counts as inactive or inconclusive.
# Assays:
# [1] = Primary qHTS for small molecule stabilizers of the endoplasmic reticulum resident proteome: Secreted ER Calcium Modulated Protein (SERCaMP) assay (AID 1508630); conditions: SH-SY5Y GLuc-SERCaMP (Gaussia luciferase released on ER calcium loss) secretion, thapsigargin, luminescence; series mostly up to 38.4 µM; note: % is set by controls: 0 for no effect and ±100 for the full control effect
# Method in brief: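 The SH-SY5Y reporter protocol was run at 3 concentrations up to 38.3 uM (primary) or 11 concentrations (follow-up): 16 h compound, 100 nM thapsigargin for 4 h, then extracellular luciferase luminescence.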
# [2] = biological target: Cytochrome P450 2D6 (Homo sapiens) (UniProt P10635); experiment: Cytochrome P450 family 2 subfamily D member 6 (CYP2D6) small molecule antagonists: luciferase biochemical (cell-free) qHTS assay (AID 1645840; active = well fitted curve in the direction sought with a large enough effect in the repeat runs; an effect the other way counts as inactive or inconclusive; note: nearly all actives have a fitted effect of over 55% in size; note: potency is the fitted concentration of half-maximal effect; for activity change, negative = inhibition: % is set by controls: 0 for no effect and ±100 for the full control effect); conditions: P450-Glo CYP2D6 enzyme, luciferin luminescence, 1 h; series mostly up to 57.4 µM
# Sequence of Cytochrome P450 2D6 (Homo sapiens) (P10635 whole entry, looked up): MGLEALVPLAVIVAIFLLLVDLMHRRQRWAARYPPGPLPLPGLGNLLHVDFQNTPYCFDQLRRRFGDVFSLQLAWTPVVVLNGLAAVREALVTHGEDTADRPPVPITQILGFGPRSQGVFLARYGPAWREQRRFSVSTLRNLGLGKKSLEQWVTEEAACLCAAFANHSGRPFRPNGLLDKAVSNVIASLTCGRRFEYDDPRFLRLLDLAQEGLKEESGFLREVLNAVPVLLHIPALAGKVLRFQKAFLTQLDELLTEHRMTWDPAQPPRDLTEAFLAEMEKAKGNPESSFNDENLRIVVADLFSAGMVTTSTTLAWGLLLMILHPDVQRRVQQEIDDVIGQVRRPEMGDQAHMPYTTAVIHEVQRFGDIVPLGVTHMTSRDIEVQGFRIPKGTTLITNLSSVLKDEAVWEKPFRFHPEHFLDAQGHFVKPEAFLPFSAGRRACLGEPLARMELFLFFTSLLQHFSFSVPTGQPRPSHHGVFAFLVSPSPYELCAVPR
# Method in brief: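 P450-Glo CYP2D6 system: proluciferin substrate converted by enzyme to luciferin, read by luminescence proportional to activity. Enzyme-substrate mix with compound 10 min at room temperature, then NADPH regeneration 1 h before detection reagent.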
# [3] = biological target: Cytochrome P450 2C9 (Homo sapiens) (UniProt P11712); experiment: Cytochrome P450 family 2 subfamily C member 9 (CYP2C9) small molecule antagonists: luciferase biochemical (cell-free) qHTS assay (AID 1645842; active = well fitted curve in the direction sought with a large enough effect in the repeat runs; an effect the other way counts as inactive or inconclusive; note: nearly all actives have a fitted effect of over 55% in size; note: potency is the fitted concentration of half-maximal effect; for activity change, negative = inhibition: % is set by controls: 0 for no effect and ±100 for the full control effect); conditions: P450-Glo CYP2C9 enzyme assay, luciferin luminescence; series mostly up to 57.4 µM
# Sequence of Cytochrome P450 2C9 (Homo sapiens) (P11712 whole entry, looked up): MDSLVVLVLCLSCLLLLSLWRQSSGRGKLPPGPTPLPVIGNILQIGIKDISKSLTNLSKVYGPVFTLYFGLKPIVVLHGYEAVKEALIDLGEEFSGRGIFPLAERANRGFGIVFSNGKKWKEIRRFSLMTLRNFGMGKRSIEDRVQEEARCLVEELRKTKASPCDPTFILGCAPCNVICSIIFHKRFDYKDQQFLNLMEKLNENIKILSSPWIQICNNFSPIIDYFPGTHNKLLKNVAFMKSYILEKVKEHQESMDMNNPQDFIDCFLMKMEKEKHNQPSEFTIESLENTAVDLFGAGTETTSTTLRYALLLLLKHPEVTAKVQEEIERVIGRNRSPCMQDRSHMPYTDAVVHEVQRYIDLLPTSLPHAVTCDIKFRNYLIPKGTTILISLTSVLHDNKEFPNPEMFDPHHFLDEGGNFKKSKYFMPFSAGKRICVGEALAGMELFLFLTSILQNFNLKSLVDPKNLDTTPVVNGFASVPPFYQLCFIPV
# Method in brief: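 P450-Glo CYP2C9 system: proluciferin substrate with enzyme in mix containing 0.4% BSA, 10 min at room temperature, then NADPH regeneration solution added and incubated 1 h at 37C. Detection reagent stopped reaction; luminescence read after 20 min as RLU.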
# [4] = Primary qHTS for inhibitors of nuclear receptor binding SET domain protein 2 (NSD2) in an isogenic RCH-ACV NSD2 p.E1099K mutant (9B) (AID 1645876); conditions: RCH-ACV NSD2 E1099K (9B) viability, CellTiter-Glo, 72 h; series mostly up to 44.9 µM; note: nearly all actives have a fitted effect of over 70% in size; note: potency is the fitted concentration of half-maximal effect
# [5] = Primary qHTS for inhibitors of nuclear receptor binding SET domain protein 2 (NSD2) in an RCH-ACV wild type WT cells (2C) (AID 1645877); conditions: RCH-ACV (leukaemia line) NSD2 WT (2C) viability, CellTiter-Glo, 72 h; series mostly up to 44.9 µM; note: nearly all actives have a fitted effect of over 70% in size; note: potency is the fitted concentration of half-maximal effect
# [6] = biological target: Catechol O-methyltransferase (Homo sapiens) (UniProt P21964); experiment: Confirmatory Screen for Target Class Profiling of Small Molecule Inhibitors of Methyltransferases (AID 1745852; calls by dose curve; for activity change, negative = inhibition: % is set by controls: 0 for no effect and ±100 for the full control effect); conditions: MTase-Glo luminescence, SAH detection, recombinant enzyme; measured here: COMT max response; stronger effect = lower value
# Sequence of Catechol O-methyltransferase (Homo sapiens) (P21964 whole entry, looked up): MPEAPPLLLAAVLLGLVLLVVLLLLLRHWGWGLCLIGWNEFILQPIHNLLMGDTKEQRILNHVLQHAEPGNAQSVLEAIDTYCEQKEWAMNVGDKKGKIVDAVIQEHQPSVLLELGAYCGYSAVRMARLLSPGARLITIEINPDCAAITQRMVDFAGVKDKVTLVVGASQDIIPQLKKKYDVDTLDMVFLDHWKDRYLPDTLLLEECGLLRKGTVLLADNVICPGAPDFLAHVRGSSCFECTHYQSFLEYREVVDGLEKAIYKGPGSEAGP
# [7] = biological target: Guanidinoacetate N-methyltransferase (Homo sapiens) (UniProt Q14353); experiment: as above; conditions: MTase-Glo luminescence, SAH detection, recombinant enzyme; activity change, negative = inhibition: at 57.3 µM (top of the series) unless noted
Compound,Potency [1],Potency [2],Potency [3],Potency [4],Potency [5],activity [6],"activity change, negative = inhibition [7]"
Nc1ccn([C@@H]2CS[C@H](CO)O2)c(=O)n1,inactive,inactive,inactive,inactive,inactive,,
Nc1ccccc1NC(=O)c1ccc(CNc2nccc(-c3cccnc3)n2)cc1,inactive,4.77 µM (active),5.35 µM (active),258 nM (active) and 590 nM (active),205 nM (active) and 590 nM (active),-14%,-1.06%
NC(=O)c1c(OCc2c(F)cc(Br)cc2F)nsc1NC(=O)NCCCCN1CCCC1,inactive,10.7 µM (active),16.9 µM (active),10.5 µM (active),7.42 µM (active),,
COc1ccc(F)c(F)c1C(=O)c1cnc(NC2CCN(S(C)(=O)=O)CC2)nc1N,inactive,inactive,10.7 µM (active) and 19 µM (active),325 nM (active) and 662 nM (active),325 nM (active) and 525 nM (active),,
CC(C)c1cnn2c(NCc3ccccc3)cc(N[C@@H](CO)[C@H](O)CO)nc12,inactive,inactive,3.79 µM (active),515 nM (active) and 186 nM (active),515 nM (active) and 166 nM (active),,
Nc1nc(NCCNc2ncc(-n3ccnc3)c(-c3ccc(Cl)cc3Cl)n2)ccc1[N+](=O)[O-],inactive,1.69 µM (active),0.134 µM (active),5.15 µM (active) and inactive,4.59 µM (active) and inactive,-0.828%,0%
CS(=O)(=O)c1ccc(-c2cnc(N)c(C(=O)Nc3ccccc3)n2)cc1,inactive,inactive,12 µM (active),2.63 µM (active),2.63 µM (active),,
Nc1nccc(Oc2ccc(NC(=O)c3c[nH]cc(-c4ccc(F)cc4)c3=O)cc2F)c1Cl,inactive,3.38 µM (active),8.49 µM (active),11.8 µM (active),10.5 µM (active),-3.16%,-6.18%
COc1ccc2c(OCc3nnc4ccc(-c5ccccc5)nn34)ccnc2c1,inactive,inactive,0.756 µM (active),inactive,inactive,,
CC(C)(C)c1cnc(CSc2cnc(NC(=O)C3CCNCC3)s2)o1,inactive,25.1 µM (active),17.8 µM (active),0.209 µM (active),0.148 µM (active),,
Cc1c(CN2CCN(S(C)(=O)=O)CC2)sc2c(N3CCOCC3)nc(-c3cnc(N)nc3)nc12,inactive,inactive,10.7 µM (active),29 nM (active) and 74.2 nM (active),32.5 nM (active) and 118 nM (active),-10.4%,-5.48%
CC(C)c1nn(-c2c(Cl)cccc2Cl)c2nc(Cc3ccc(OCCO)cc3)[nH]c(=O)c12,inactive,inactive,5.35 µM (active),45.9 nM (active) and 46.8 nM (active),25.8 nM (active) and 41.7 nM (active),,
O=C(Nc1nc2cccc(-c3ccc(CN4CCS(=O)(=O)CC4)cc3)n2n1)C1CC1,inactive,inactive,inactive,14.5 µM (active) and 14.8 µM (active),18.3 µM (active) and 9.34 µM (active),,
CN1CCN(Cc2ccc(NC(=O)Nc3ccc(Oc4cc(NC(=O)C5CC5)ncn4)cc3)cc2C(F)(F)F)CC1,inactive,8.49 µM (active),10.7 µM (active),91.6 nM (active) and 166 nM (active),91.6 nM (active) and 186 nM (active),,
CCNC(=O)Nc1ccc2ncc(Nc3ccc(C)cc3)nc2n1,inactive,inactive,inactive,inactive,inactive,,
O=C(Nc1cn[nH]c1-c1nc2ccc(CN3CCOCC3)cc2[nH]1)NC1CC1,inactive,inactive,inactive,325 nM (active) and 366 nM (active) and 166 nM (active),64.9 nM (active) and 58 nM (active) and 59 nM (active),,
CC1(C)CC(=O)c2c(C(F)(F)F)nn(-c3ccc(C(N)=O)c(NC4CCC(OC(=O)CN)CC4)c3)c2C1 (stereo not given),inactive,15.1 µM (active),2.68 µM (active),103 nM (active) and 74.2 nM (active),81.7 nM (active) and 118 nM (active),-2.7%,0%
Cc1cnc(-c2cnc(NCCNc3ccc(C#N)cn3)nc2-c2ccc(Cl)cc2Cl)[nH]1,inactive,1.51 µM (active),1.51 µM (active),4.59 µM (active) and 3.72 µM (active),3.25 µM (active) and 3.72 µM (active),,
